Sampled rows, rich in hits. Any-hit rate of the full collection: about 6.1%.
D3 antag: blocks the human D3 dopamine receptor | D3R cells, DiscoveRx beta-arrestin luminescence, antagonist mode; active compounds read low | actives 2.5% (n = 360,000) | AID 652054 | max response, negative = inhibition, %; in the data active = max response below about -50%; also: % is scaled to controls: 0 for no effect and ±100 for the full control effect
Target sequence (P35462 whole entry, looked up): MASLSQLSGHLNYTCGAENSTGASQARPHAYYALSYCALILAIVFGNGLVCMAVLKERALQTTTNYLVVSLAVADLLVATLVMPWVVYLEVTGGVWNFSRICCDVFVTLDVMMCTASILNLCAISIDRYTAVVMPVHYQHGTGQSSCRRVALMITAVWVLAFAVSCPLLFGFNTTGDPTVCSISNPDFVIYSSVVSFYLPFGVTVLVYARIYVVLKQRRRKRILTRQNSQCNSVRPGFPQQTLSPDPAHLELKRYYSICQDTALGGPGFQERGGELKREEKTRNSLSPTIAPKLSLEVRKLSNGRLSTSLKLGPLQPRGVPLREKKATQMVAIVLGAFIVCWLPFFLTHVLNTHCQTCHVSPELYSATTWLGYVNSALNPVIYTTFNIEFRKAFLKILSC
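Cells plated overnight at 1500 cells/well, then exposed to library compounds with dopamine controls for 90 minutes at 37 degrees C. DiscoveRx reagent added for 30–60 minutes at room temperature; luminescence read, quantitative HTS format.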
D1 ag: human D1 receptor agonism; P21728; HEK293 T-REx D1 cells, calcium flux, agonist mode; activation, % at 2 µM; actives 1% (n = 360,000); AID 504660; in the data active = activation above about 30%; also: 0% is about no effect
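Agonism was scored from calcium flux recorded over 180 s (1 read/s) after pintool compound addition, following a 10-cycle baseline. Cells were inducible force-coupled HEK293 TREx D1, plated overnight at 30 C and loaded with no-wash calcium dye.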
D1 antagonist: antagonists of human D1 dopamine receptor; P21728; HEK293 TREx D1 cells, calcium flux, dopamine EC80; active compounds read low; activity change, negative = inhibition, % at 10 µM; actives 3.2% (n = 360,000); AID 504652; in the data active = activity change below about -30%; also: % is scaled to controls: 0 for no effect and ±100 for the full control effect
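Compound effects on dopamine-evoked calcium signalling were measured in tetracycline-induced HEK293 Trex D1 cells. Dopamine at EC80 followed a 180 s compound pre-read, and fluorescence was tracked kinetically for 180 s more.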
D1 potentiator: human D1 dopamine receptor positive modulation; P21728; HEK293 TREx D1 cells, calcium flux, dopamine EC20 potentiation; potentiation, % at 10 µM; actives 0.036% (n = 360,000); AID 504651; in the data active = potentiation above about 30%; also: 0% is about no effect
D3 ag: activates the human D3 dopamine receptor; max activation, %; D3R DiscoveRx beta-arrestin cells, luminescence, 90 min; AID 652048; P35462; actives 0.58% (n = 410,000); in the data active = max activation above about 30%; also: 0% is about no effect
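Cells at 1500/well, incubated overnight, then treated with pinned compounds (dopamine as control) for 90 min at 37 degrees C. DiscoveRx reagent added for 30 - 60 minutes at room temperature; luminescence read.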
An asterisk follows results filed as active; ? = inconclusive; · = no result given.

SMILES	D3 antag	D1 ag	D1 antagonist	D1 potentiator	D3 ag
COC(=O)c1ccccc1NS(=O)(=O)c1ccc(F)cc1	16	-1	-36*	-2	-9
CC1CCCCC1Nc1nc2ccc(Cl)cc2n2cnnc12 (stereo unspecified)	4	0	1	-6	35*
CC1CCCCC1NC(=O)COC(=O)c1ccc2c(c1Cl)C(=O)c1ccccc1C2=O (stereo unspecified)	13	0	-3	-2	1
Cc1cccc(NC(=O)c2ccc(-c3nc(CSc4ccccc4)c(C)o3)cc2)c1C	·	7	-6	-1	8
COc1cccc(C(=O)Nc2c3c(nn2-c2ccc([N+](=O)[O-])cc2)CS(=O)(=O)C3)c1	-12	4	-11	-5	-8
Cc1ccccc1NC(=O)c1ccc(Nc2c([N+](=O)[O-])cc([N+](=O)[O-])c3ccccc23)cc1	-71*	3	-2	1	-10
Cc1cc(CSc2ccccc2)ccc1NC(=O)c1ccc(CN2CCOCC2)cc1	7	30	-31*	1	4
O=C(C1CCCN(Cc2ccccc2F)C1)N1CCc2ccccc2C1 (stereo unspecified)	-52*	-1	-23	1	-27
CC(C)(C)c1ccc(OCCNC(=S)Nc2ccccc2)cc1	?	20	2	-10	-5
Cc1nn(C(=O)c2ccc(Cl)cc2)c(C)c1S(=O)(=O)N1CCCCCC1	·	1	5	0	5
CCOC(=O)Cc1c(C)nc2cc(-c3ccc(C(C)(C)C)cc3)nn2c1C	·	1	-39*	-6	13
CC(C)CCNC(=O)CCCn1c(=O)c2cccn2c2ccccc21	·	7	-37*	-4	4
CN1C(=O)c2ccccc2Sc2ccc(NC(=O)COc3ccc(F)cc3)cc21	·	2	-19	-3	-3
Cc1ccc(-n2c(SCC(N)=O)nc3c(oc4ccccc43)c2=O)cc1C	·	4	7	-6	1
Cc1cccc(-c2ccc3ncnc(NCc4cccc(F)c4)c3c2)c1	·	0	-27	4	·
COc1ccc(NC(=O)CCS(=O)(=O)c2ccc(OC)cc2)cc1	33	-1	-42*	-12	1
Cc1ccc(OCC(=O)Nn2c(C)nc3ccccc3c2=O)c(C(C)C)c1	9	35*	-22	5	11
NS(=O)(=O)c1ccc(N2N=C(c3ccccc3)CC2c2cccc(Br)c2)cc1 (stereo unspecified)	21	·	·	·	47*
CCN(CC)C(=S)S	·	·	·	·	-7
CCC(=O)OCC(=O)[C@@]1(OC(=O)CC)[C@H](C)C[C@H]2[C@@H]3CCC4=CC(=O)C=C[C@]4(C)[C@@]3(F)[C@@H](O)C[C@@]21C	·	·	·	·	1
CN(C)CCOc1cc(Cl)cc(Cl)c1	-64*	2	-19	-4	-12
CC(C)=CCC/C(C)=C/COc1c2ccoc2cc2oc(=O)ccc12	·	40*	-2	6	·
O=C1N/C(=N/O)S/C1=C/c1cccnc1	-20	1	2	14	-8
O=C(COc1cccc(C(F)(F)F)c1)N1CCN(c2ccc(O)cc2)CC1	8	6	-4	9	15
COc1cccc(COc2ccccc2C2Nc3ccc(Br)cc3C(=O)N2NC(=O)c2ccncc2)c1 (stereo unspecified)	-55*	4	11	-8	-22
SMILES	D3 antag	D1 ag	D1 antagonist	D1 potentiator	D3 ag
N#Cc1cccc(Nc2ncnc3c2cnn3-c2cccc(Cl)c2)c1	·	1	-49*	-4	2
CC1(OC(=O)CCc2ccccc2)C(=O)C=C2C=C(c3ccc(C#N)cc3)N(c3ccccc3)C=C2C1=O (stereo unspecified)	0	7	-37*	-5	-20
Cc1ccc(N=Nc2c(C)[nH]n(C(N)=S)c2=O)cc1	?	0	-11	-3	4
COc1cc(NC(C)=O)c2ncccc2c1NC(C)=O	-7	6	-36*	1	-1
Cc1ccc(OCCCCN2CCc3ccccc3C2)c(C)c1	-106*	0	-6	-7	-31
COc1ccccc1/C=C/C=C1\Oc2c(ccc(O)c2CN2CCN(CCO)CC2)C1=O	?	114*	-31*	0	-6
N#Cc1ccccc1Cn1c(=O)n(CCCC(=O)NCc2ccccc2Cl)c(=O)c2ccccc21	·	-1	-7	-3	7
